Compounds without any hit were thinned out: in the full panel of roughly 83,000, 20% have a hit.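 Compound tested at a single concentration for 48 hours in 96-well plates; a percent growth value below 10 was scored as active.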 Values without a mark were called inactive. Calls of active or inactive are those of the source.
Experiments:
Experiment in all cases: NCI-60 one-dose screen, 48 h (100 = growth as untreated, 0 = no growth, -100 = all killed)
Conditions in all cases: 10 µM unless noted
NCI-H23 lung = system: NCI-H23 lung
NCI-H226 lung = system: NCI-H226 lung
NCI-H322M lung = system: NCI-H322M lung
HOP-62 NSCLC = system: HOP-62 NSCLC
NCI-H460 lung = system: NCI-H460 lung
NCI-H522 lung = system: NCI-H522 lung
A549/ATCC NSCLC = system: A549/ATCC NSCLC
786-0 renal = system: 786-0 renal
COLO 205 colon = system: COLO 205 colon
DU-145 prostate = system: DU-145 prostate
K-562 leukemia = system: K-562 leukemia
MALME-3M melanoma = system: MALME-3M melanoma
MDA-MB-231 breast = system: MDA-MB-231 breast
RXF 393 renal = system: RXF 393 renal
SF-268 CNS = system: SF-268 CNS
SF-295 CNS = system: SF-295 CNS
SF-539 CNS = system: SF-539 CNS
UACC-257 melanoma = system: UACC-257 melanoma
M14 melanoma = system: M14 melanoma

Row | Compound | growth (NCI-H23 lung) | growth (NCI-H226 lung) | growth (NCI-H322M lung) [%] | growth (HOP-62 NSCLC) | growth (NCI-H460 lung) | growth (NCI-H522 lung) | growth (A549/ATCC NSCLC) [%] | growth (786-0 renal) | growth (COLO 205 colon) | growth (DU-145 prostate) | growth (K-562 leukemia) | growth (MALME-3M melanoma) | growth (MDA-MB-231 breast) | growth (RXF 393 renal) | growth (SF-268 CNS) | growth (SF-295 CNS) | growth (SF-539 CNS) | growth (UACC-257 melanoma) | growth (M14 melanoma)
1 | Cc1cccc(/C=N/n2c(-c3ccc(Cl)cc3)nc3c(Br)cc(Br)cc3c2=O)c1 | 29.2% | 37.9% | 53.8 | 33.8% | 29.1% | 38.1% | 31.4 | 51.9% | 46.8% | 66.2% | 65.7% | 70% | 44.9% | 61.3% | 69.9% | 35.4% | 70% | 76.3% | 60.4%
2 | Oc1ccccc1-c1nnc(COc2ccc(Cl)cc2Cl)o1 | 57% | 66.2% | 52.6 | 40.6% | 28.3% | 1.97% (active) | 54.5 | 44.7% | 67% | 48.1% | 44.5% | 68.3% | 48.2% | 63.5% | 8.59% (active) | 47.4% | 52.1% | 58.9% | 42.5%
3 | Clc1ccc(-c2cnc3c(-c4ccnc(N5CCNCC5)c4)cnn3c2)cc1 | -12.3% (active) | 115% | 23.2 | -37.8% (active) | -39.8% (active) | -53.8% (active) | 16.7 | -70% (active) | -57.7% (active) | 27.6% | -13.5% (active) | -37.5% (active) | -23.3% (active) | -32.6% (active) | -16.2% (active) | 34.9% | -82.4% (active) | -60% (active) | -78.8% (active)
4 | Cc1cc(O)c2cc3c(O)c(O)ccc3cc2c1 | 101% | 115% | 119 | 120% | 125% | 88.6% | 117 | 91.5% | 123% | 105% | 90.8% | 109% | 95.2% | 107% | 135% | 109% | 100% | 132% | 128%
5 | COc1cc(/C=C\c2cc(/C=C\c3ccc(O)c(OC)c3)n(C(=O)Nc3ccc(C(F)(F)F)cc3)n2)ccc1O | 51.3% | 82.7% | 82.7 | 62.9% | 18.3% | 7.32% (active) | 43 | 20.1% | 51.3% | 47.6% | 9.45% (active) | 52.3% | 54.8% | 22.7% | 37.1% | 83.4% | 29% | 25% | 29.5%
6 | Cc1ccc(C(CN(C)C)C(=O)c2ccccc2)cc1 (configuration not stated) | 71.5% | 80.9% | 101 | 101% | 71.7% | -66.4% (active) | 81.7 | -20.7% (active) | 43.5% | 34.7% | -26.8% (active) | 79.8% | 25.4% | 43.6% | 25.9% | 85.6% | 57.6% | 49.1% | 31.6%
7 | O=C1Nc2ccc(Cl)cc2/C1=C\c1c(-c2ccc(F)cc2)nc2ccccn12 | -20.1% (active) | -30.8% (active) | 43.6 | -10.3% (active) | 6.88% (active) | 11.4% | 23.7 | 24.6% | 45.7% | -19% (active) | -39.5% (active) | 16.6% | 45.9% | -13.4% (active) | 5.15% (active) | -41% (active) | -31.2% (active) | 75.6% | -9.52% (active)
8 | O=C1C=CN2C(=O)CC=CC2[C@@H]1O (some centres not stated) | 103% | 113% | 116 | 112% | 121% | 113% | 108 | 110% | 123% | 118% | 109% | 133% | 122% | 118% | 111% | 116% | 104% | 108% | 104%
